# Target: Calmodulin-1 (Homo sapiens) (UniProt P0DP23)
# Experiment: CALM1 binders on microarrays, EGTA buffer, profiling panel, biochemical, small-molecule microarray, Cy5-labelled CALM1 (AID 1111);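 further: labelled calmodulin applied in Tris saline Tween buffer holding calcium plus EGTA and DTT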
# Conditions: Cy5-CALM1 binding fluorescence, higher = more signal
row,Compound,composite z-score
1,COC(=O)c1nc2oc1CC[C@@H](CO)NC(=O)N(C)Cc1cnnn1C[C@H](Cc1ccccc1)NC2=O,-0.677
2,CN1C(=O)C2C=CC(C(O)COCc3ccccc3)N(N(c3ccccc3)c3ccccc3)C2C1=O (stereo not given),1.41
3,COc1cc2c(cc1O)C(C)N(Cc1ccc([N+](=O)[O-])o1)CC2 (stereo not given),2.21
4,C=CCOC(=O)[C@H]1[C@@H]2C(=O)O[C@@H](c3ccccc3)[C@@H](c3ccccc3)N2[C@@H](c2ccc(OCCOC(=O)[C@@H]3C[C@@H]4C(=O)N[C@@H](CCCCN(C)C)C(=O)N4[C@@H]3c3ccc(O)cc3)cc2)[C@]12C(=O)Nc1ccccc12,-1.35
5,CCOC(=O)C1=C[C@@H](c2ccccc2)N(S(=O)(=O)c2ccc(C)cc2)[C@H]1c1ccccc1Cl,1.06
6,C[N+](C)(C)CCCCCCNC(=O)[C@H]1C[C@H]2C(=O)NCC(=O)N2[C@H]1c1ccc(O)cc1,0.14
7,COc1cc(CO)cc(I)c1O[C@H]1C=C(C(=O)NCCO)C[C@@H](NCc2ccc(F)cc2)[C@@H]1O,0.433
8,COC1OC[C@]2(C)[C@H]3C4=C(CN2C(=O)OC(C)(C)C)[C@H](C)C(CO)C(CO)C4CC[C@@H]13 (stereo not given in full),2.62
9,O=C1O[C@H](c2ccccc2)[C@H](c2ccccc2)N2[C@H]1[C@@H](C(=O)Nc1nc3ccccc3s1)[C@]1(C(=O)Nc3ccc(C#CCCO)cc31)[C@H]2c1ccc(O)cc1,0.628
10,C=CCC(OC(C)=O)[C@@H]1[C@@H](N(Cc2cc3ccccc3o2)C(=O)Cc2ccc(F)cc2)c2cc(OCCCO)ccc2N1C(=O)c1ccc2ccccc2c1 (stereo not given in full),-0.478
11,OCCCC1=CC(c2ccc(CN3CCCC3)cc2)N(Cc2sc3ccccc3c2Cl)CC1 (stereo not given),0.325
12,O=C1O[C@H](c2ccccc2)[C@H](c2ccccc2)N2[C@H]1[C@@H](C(=O)N1CCN(c3ncccn3)CC1)[C@]1(C(=O)Nc3ccc(C#CC4(O)CCCCCC4)cc31)[C@H]2c1ccc(OCCO)cc1,2.26
13,O=C1C2C=CC(C(O)c3ccc(Br)cc3)N(Nc3ccccc3F)C2C(=O)N1c1ccccc1 (stereo not given),0.0034
14,COCCOC(=O)N1C(=O)[C@@]2(c3cc(C#CCC(C(=O)OC)C(=O)OC)ccc31)[C@H](C(=O)N1CCc3cc(OC)c(OC)cc3C1)[C@H]1C(=O)O[C@H](c3ccccc3)[C@H](c3ccccc3)N1[C@@H]2c1ccc(OCCO)cc1,0.756
15,CC(CO)N1C(=O)[C@@H]2[C@H]3C(=O)OCC=C[C@H]3OC23C=CCN(CCN2CCOCC2)C(=O)[C@@H]13 (stereo not given in full),-0.998
16,C=C(COC)C(=O)CC[C@@H](OC(=O)c1cccnc1)c1ccc(OCCO)cc1,-0.299
17,COC(=O)[C@@]1(Cc2ccc(OC)cc2)[C@H]2c3cc(C(=O)N4CCCC4)n(Cc4cccc5ccccc45)c3C[C@H]2CN1C(=O)c1ccccc1,1.38
18,CC(C)(C)OC(=O)CC[C@@]1(C(=O)NCc2ccccc2)N=C(c2ccc(OCCCO)cc2)O[C@@H]1c1ccccc1N=[N+]=[N-],1.15
19,C=CC[C@@]1(C(=O)N2CCOCC2)N=C(c2ccc(OCCCO)cc2)O[C@@H]1c1ccccc1CN=[N+]=[N-],1.9
20,COC(=O)[C@@]1(Cc2ccc(F)cc2)[C@H]2c3cc(C(=O)N4CCCC4)n(CCc4ccc(O)c(O)c4)c3C[C@H]2CN1C(=O)c1ccccc1,0.765
21,CCOC(=O)C[C@H]1[C@H](OC(=O)c2cc3ccccc3oc2=O)[C@@H](NC(=O)c2ccc(-c3ccccc3)cc2)c2cc(OCCCO)ccc2N1C(=O)c1ccc2ccccc2n1,0.0371
22,COc1ccc([Si](C)(C)[C@H]2[C@H](CCn3cc([C@H](O)c4ccccc4)nn3)O[C@@]3(C(=O)N(Cc4ccc(N5C(=O)c6cccc7cccc5c67)cc4)c4ccccc43)[C@@H]2C)cc1,0.103
23,C[C@@H]1NC(=O)[C@@]23C(=O)N[C@@H](Cc4ccccc4)C2[C@H](C)[C@@]2(C)O[C@H]2C3/C=C/C/C=C\CNC(=O)[C@@H]2CCCN2C1=O (stereo not given in full),-0.535
24,COC(=O)[C@@]1(Cc2ccccc2)[C@H]2c3cc(C(=O)N(C)C)n(Cc4c(CO)[nH]cc(C)c4=O)c3C[C@H]2CN1C(=O)c1ccccc1,0.278
25,COC(=O)CCCCCCC(=O)Nc1ccc(NC(=O)CCCC[P+](c2ccccc2)(c2ccccc2)c2ccccc2)cc1,-0.0302

# From PubChem BioAssay
